TDP1 cell CPT – DT40-hTDP1 cell growth loss with CPT; 12% of 420,000 active; chicken DT40 Tdp1-/-;hTDP1 cells + 20 nM CPT, ATP luminescence, 48 h; AID 686979; Potency, µM (top dose mostly 46.2 µM), without a hit: at the highest dose activity change, negative = growth inhibition, actives largely listed as inhibitors; further: potency means the concentration at half of the fitted maximal effect; on the % scale 0 is the no-effect control and ±100 the full control effect; nearly all actives have a fitted effect of over 55% in size
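Chicken DT40 Tdp1-/- cells stably complemented with human TDP1 were seeded at 400 cells/well in medium containing 20 nM camptothecin, exposed to pin-transferred compounds, and grown at 37 °C for at least 48 hr. Viability was read as ATP luminescence.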
DT40 TDP1 no CPT – qHTS for Inhibitors of human tyrosyl-DNA phosphodiesterase 1 (TDP1): qHTS in cells in absence of CPT | DT40 Tdp1-/- hTDP1 cells, no CPT, ATP luminescence, 48 h | Potency, µM (doses to about 46.2 µM), for the others: at the highest dose activity change, negative = growth inhibition, most hits filed as inhibitors | 15% of 420,000 active | AID 686978, 2013; further: potency means the concentration at half of the fitted maximal effect; on the % scale 0 is the no-effect control and ±100 the full control effect; nearly all actives have a fitted effect of over 55% in size
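Growth of hTDP1-complemented DT40 Tdp1-knockout cells is measured by ATP luminescence after at least 48 hr compound exposure at 37 °C, with DMSO substituting for the 20 nM CPT used in the parallel screen.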
IL1B secr inh – inhibitors of inflammasome signaling (IL-1 beta secretion); THP-1 LPS/ATP IL-1B secretion, AlphaLISA, 16 h; active compounds read low; activity change, % at 57.5 µM; 4.7% of 360,000 active; AID 743279; in the data active means activity change below about -50%; inconclusive means mostly about -30% to -49%; further: on the % scale 0 is the no-effect control and ±100 the full control effect
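Secreted IL-1B measured by AlphaLISA bead assay after 16 h compound exposure of THP-1 cells; compounds (final up to 57.5 uM) added 1 h before LPS (250 ng/mL) and ATP (1.25 mM) stimulation; lower signal means less secretion.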
HepG2 viability – counter-screen for TGF-b inhibitors: cytotoxicity in HepG2 cells. HepG2 CAGA-GFP viability, ATP luminescence, 18 h. Potency, µM (top dose mostly 46.1 µM), for the others: at the top dose activity change, negative = cytotoxicity, most hits filed as cytotoxic. 0.76% of 410,000 active; further: potency means the concentration at half of the fitted maximal effect
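HepG2 CAGA-GFP cells (1000/well, DMEM with 1% FBS) received compound, then TGF-beta at 500 pg/mL final, and were incubated 18 hours at 37 degrees C. Viability was read by CellTiter-Glo luminescence. Media-only wells were set as complete cell-killing and DMSO as no toxicity.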
TGFb SMAD3 inh – inhibitors of TGF-b signaling. HepG2 CAGA-GFP TGF-b/SMAD3 reporter, GFP fluorescence, 18 h; TGF-beta stimulated, 500 pg/mL final. Potency, µM (top dose mostly 46.1 µM), for inactives: top-dose activity, negative = inhibition, actives largely listed as inhibitors. 1.2% of 410,000 active. AID 588855; further: potency means the concentration at half of the fitted maximal effect; on the % scale 0 is the no-effect control and ±100 the full control effect; nearly all actives have a fitted effect of over 65% in size
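Smad-responsive CAGA-GFP expression was quantified in HEPG2 cells exposed to compounds and 500 pg/mL final TGF-beta for 18 h at 37 degrees C; unstimulated wells defined full inhibition.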
TDP1 inh – inhibitors of human tyrosyl-DNA phosphodiesterase TDP1; Q9NUW8; Potency, µM (top dose mostly 130 µM), inactives show top-dose activity change, negative = inhibition, hits mostly inhibitors; recombinant TDP1, AlphaScreen DNA substrate cleavage; 0.28% of 350,000 active; further: potency means the concentration at half of the fitted maximal effect; on the % scale 0 is the no-effect control and ±100 the full control effect; nearly all actives have a fitted effect of over 40% in size
Target sequence (Q9NUW8 whole entry, looked up): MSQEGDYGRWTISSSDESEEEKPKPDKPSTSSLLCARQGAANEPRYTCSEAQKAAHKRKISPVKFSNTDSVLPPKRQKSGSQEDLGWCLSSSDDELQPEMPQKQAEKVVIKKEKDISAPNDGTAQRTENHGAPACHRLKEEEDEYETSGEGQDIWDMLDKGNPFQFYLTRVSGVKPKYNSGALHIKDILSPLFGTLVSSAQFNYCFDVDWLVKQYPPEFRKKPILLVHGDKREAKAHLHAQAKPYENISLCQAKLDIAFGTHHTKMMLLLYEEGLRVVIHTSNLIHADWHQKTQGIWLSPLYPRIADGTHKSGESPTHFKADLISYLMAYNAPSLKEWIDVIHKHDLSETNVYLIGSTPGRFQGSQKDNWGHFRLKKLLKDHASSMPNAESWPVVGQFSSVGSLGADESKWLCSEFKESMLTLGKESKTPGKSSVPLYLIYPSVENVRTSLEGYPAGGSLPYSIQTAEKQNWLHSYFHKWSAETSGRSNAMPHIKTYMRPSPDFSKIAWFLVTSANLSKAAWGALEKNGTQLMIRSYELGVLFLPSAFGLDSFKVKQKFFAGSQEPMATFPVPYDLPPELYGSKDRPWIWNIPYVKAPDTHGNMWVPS
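AlphaScreen read-out: signal falls as enzyme removes the 3' tyrosine-FITC from a 5'-biotinylated DNA oligo (15 nM, 5 min, RT). Enzyme was E. coli-made recombinant Tdp1 at 1 nM, exposed to compound for 15 min beforehand; beads 10 ug/ml, 10 min.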
* marks the source's active call; other numbers are inactive results; ! = a repeat was not active; [ ] = dose if it differs, or a comment. The list is not random: actives were taken first. Their share in the collection is about 19%. Unless noted, the call rests on the fitted dose curve; in most records, active means well fitted curve in the direction sought with a large enough effect; inconclusive means small, poorly fitted or top-dose-only effect, or another doubt; inactive means no such curve, though single readings can be large; an effect the other way counts as inactive or inconclusive.

Results for c1ccc(SSc2ccccn2)nc1 ?
TDP1 cell CPT: 2.9µM*; DT40 TDP1 no CPT: 4.6µM*; IL1B secr inh: -91*; HepG2 viability: -40%; TGFb SMAD3 inh: inconclusive

How did CCOc1ccc(-c2c(=O)n(OCc3ccccn3)c3ccccc3[n+]2[O-])cc1 do in these assays?
TDP1 cell CPT: 21µM*; DT40 TDP1 no CPT: 12µM*; IL1B secr inh: -30; HepG2 viability: -3%; TGFb SMAD3 inh: 0%; TDP1 inh: 4%

How did COc1cccc(CNC(=O)c2c(OC)cc(=O)n3c2CCN(C(=O)c2cc(F)cc(F)c2)CC3)c1 do in these assays?
TDP1 cell CPT: -7%; DT40 TDP1 no CPT: -14%

How did c1ccc2c(c1)nc(NCc1ccc3c(c1)OCO3)n2CCN1CCOCC1 do in these assays?
TDP1 cell CPT: -14%; DT40 TDP1 no CPT: -7%; IL1B secr inh: 0; HepG2 viability: -11%; TGFb SMAD3 inh: 0%; TDP1 inh: 3%

What do the screens show for `Cc1ccc(NC(=O)CN2C(=O)c3cccnc3Oc3ccc(Cl)cc32)cc1`?
TDP1 cell CPT: 21µM*; DT40 TDP1 no CPT: 29µM*; HepG2 viability: -10%; TGFb SMAD3 inh: 0%; TDP1 inh: 2%

How did COc1ccc(NC(=S)NC(=O)/C=C/c2ccco2)cc1 do in these assays?
TDP1 cell CPT: inconclusive; DT40 TDP1 no CPT: inconclusive; IL1B secr inh: -2; HepG2 viability: -27%; TGFb SMAD3 inh: -29%; TDP1 inh: 3%

Results for CCN1CCN(c2cc(C)c3cc(NC(=O)/C=C/c4ccc(OCCC(C)C)cc4)ccc3n2)CC1 ?
TDP1 cell CPT: 4.6µM*; DT40 TDP1 no CPT: 4.1µM*; HepG2 viability: -5%; TGFb SMAD3 inh: 33%; TDP1 inh: 6%

Results for Cc1nc(Sc2nnnn2C)c2c3c(sc2n1)CCC3 ?
TDP1 cell CPT: 2.1µM*; DT40 TDP1 no CPT: 1.6µM*; IL1B secr inh: -57*; HepG2 viability: 13%; TGFb SMAD3 inh: inconclusive; TDP1 inh: 8%

What do the screens show for `c1ccc2c(c1)CC/C2=N/Nc1nc2ccccc2[nH]1`?
TDP1 cell CPT: inconclusive; DT40 TDP1 no CPT: 18µM*; IL1B secr inh: -108*; HepG2 viability: -32%; TGFb SMAD3 inh: inconclusive; TDP1 inh: 11%

What do the screens show for `Cc1ccccc1NC(=S)N=Nc1c(O)n(C)c2ccc(S(=O)(=O)N3CCOCC3)cc12`?
TDP1 cell CPT: 8.2µM*; DT40 TDP1 no CPT: 7.3µM*; IL1B secr inh: -13; HepG2 viability: -36%; TGFb SMAD3 inh: 5.6µM*; TDP1 inh: -5%

How did CCN(CC)CCCNC(=O)c1sc2ncn(CC(=O)Nc3ccc(C)c(Cl)c3)c(=O)c2c1C do in these assays?
TDP1 cell CPT: inconclusive; DT40 TDP1 no CPT: inconclusive; IL1B secr inh: -15; HepG2 viability: -45%; TGFb SMAD3 inh: -11%; TDP1 inh: 3%

Results for CC(C)C[C@H](NC(=O)N1CCn2c1nc1ccccc12)C(=O)N1CCCCC1 ?
TDP1 cell CPT: inconclusive; DT40 TDP1 no CPT: 21µM*; IL1B secr inh: -5; HepG2 viability: -26%; TGFb SMAD3 inh: inconclusive; TDP1 inh: 1%

Results for CC(C)c1ccccc1NS(=O)(=O)c1cccs1 ?
TDP1 cell CPT: -2%; DT40 TDP1 no CPT: 3%; IL1B secr inh: 48; HepG2 viability: -3%; TGFb SMAD3 inh: 1%

How did COC(=O)c1ccc(Cn2cnc3c(Cl)ncnc32)cc1 do in these assays?
TDP1 cell CPT: inconclusive; DT40 TDP1 no CPT: inconclusive; IL1B secr inh: -94*; HepG2 viability: -3%; TGFb SMAD3 inh: -10%

How did CCOC(=O)c1c(NC(=O)/C=C/c2ccc(C(C)C)cc2)sc2c1CCC2 do in these assays?
TDP1 cell CPT: 2%; DT40 TDP1 no CPT: 6%; HepG2 viability: -6%; TGFb SMAD3 inh: -6%; TDP1 inh: -7%[12.3 µM]

What do the screens show for `Oc1ccc(-c2csc(Nc3ccccn3)n2)cc1`?
TDP1 cell CPT: inconclusive; DT40 TDP1 no CPT: inconclusive; IL1B secr inh: -73*; HepG2 viability: -13%; TGFb SMAD3 inh: -20%; TDP1 inh: 9%

Results for CCOP(=O)(OCC)c1nc(-c2ccccc2)oc1N1CCCCC1 ?
TDP1 cell CPT: 21µM*; DT40 TDP1 no CPT: 16µM*; IL1B secr inh: -2; HepG2 viability: -4%; TGFb SMAD3 inh: 3%

How did CCOC(=O)C1=C(c2ccccc2)NC(N)=NC1c1ccc(OCc2ccc(Cl)cc2)c(OC)c1 (stereo unspecified) do in these assays?
TDP1 cell CPT: 23µM*; DT40 TDP1 no CPT: inconclusive; IL1B secr inh: inconclusive; HepG2 viability: -122%; TGFb SMAD3 inh: inconclusive; TDP1 inh: 7%

Results for O=C(CCSc1ccc(Cl)c(Cl)c1)NC12CC3CC(CC(C3)C1)C2 ?
TDP1 cell CPT: 16µM*; DT40 TDP1 no CPT: inconclusive; IL1B secr inh: -4; HepG2 viability: -18%; TGFb SMAD3 inh: inconclusive

Results for COCCn1c(CNC(=O)c2cccc(C)c2)nc2cccnc21 ?
TDP1 cell CPT: -18%; DT40 TDP1 no CPT: 6%; HepG2 viability: -13%; TGFb SMAD3 inh: -18%; TDP1 inh: 2%

How did Oc1ccc(NCc2ccc(OCc3ccccc3)cc2)cc1 do in these assays?
TDP1 cell CPT: 6.5µM*; DT40 TDP1 no CPT: 12µM*; IL1B secr inh: 60; HepG2 viability: 10µM*!; TGFb SMAD3 inh: 16µM*; TDP1 inh: 8%

How did Cc1ccc(CNC(=O)c2cc(C3CC3)nc3c2c(C)nn3-c2cccc(Cl)c2C)cc1 do in these assays?
TDP1 cell CPT: -8%; DT40 TDP1 no CPT: -23%; HepG2 viability: 5%; TGFb SMAD3 inh: 0%; TDP1 inh: 4%

How did O=C(CSc1cn(CCNC(=O)c2ccc3ccccc3c2)c2ccccc12)NCc1ccco1 do in these assays?
TDP1 cell CPT: 16µM*; DT40 TDP1 no CPT: inconclusive; IL1B secr inh: inconclusive; HepG2 viability: -34%; TGFb SMAD3 inh: inconclusive; TDP1 inh: 11%

How did O=C1[C@H]2[C@@H](c3ccc(C(F)(F)F)cc3)N[C@]3(CCCN(Cc4ccco4)C3=O)[C@H]2C(=O)N1Cc1ccccc1 do in these assays?
TDP1 cell CPT: -3%; DT40 TDP1 no CPT: -4%; IL1B secr inh: 29; HepG2 viability: 0%; TGFb SMAD3 inh: -14%

What do the screens show for `CSc1ncc(Cl)c(C(=O)N(Cc2ccc(N(C)C)cc2)Cc2ccco2)n1`?
TDP1 cell CPT: inconclusive; DT40 TDP1 no CPT: 7.3µM*; HepG2 viability: 0%; TGFb SMAD3 inh: -24%; TDP1 inh: 16%

Screening data: PubChem BioAssay, National Center for Advancing Translational Sciences (NCATS)
